From PubChem BioAssay AID1159580 (chemical genetic matrix, 2015)
Values joined by “and” are separate entries in the source; they are usually repeats but may differ in a detail not shown here. Identical values can stand only once. In all, about 5,500 compounds went through this assay and about 2,000 (36%) were called active. Inconclusive results (about 18%) are left out. This is one part of the list. Values without a mark were called inactive. Cut-off read from the data, not from the text of the source: active = normalized growth mostly below about 0.91 (no sharp cut-off); inconclusive = no clear call, values can overlap the other calls; inactive = mostly above about 0.92.

Experiment: chemical genetic growth profiling, strain panel (AID 1159580);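 note: tested at 20 µM; growth read once vehicle control cultures reached saturation at 30 °C; 1 = growth at the plate median or of vehicle wells; lower values mean less growth of the strain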
Settings: S. cerevisiae deletion strains, growth OD
[1] = locus YDR150W, strain NUM1, stronger effect = lower value
[2] = locus YNL153C, strain GIM3, stronger effect = lower value
[3] = locus YPL241C, strain CIN2, stronger effect = lower value
[4] = locus YAL013W, strain DEP1, stronger effect = lower value
[5] = locus YBR229C, strain ROT2, stronger effect = lower value
[6] = locus YDL101C, strain DUN1, stronger effect = lower value
[7] = locus YEL061C, strain CIN8, stronger effect = lower value
[8] = locus YGR078C, strain PAC10, stronger effect = lower value
[9] = locus YGR229C, strain SMI1, stronger effect = lower value
[10] = locus YHR030C, strain SLT2, stronger effect = lower value
[11] = locus YHR087W, strain rtc3, stronger effect = lower value
[12] = locus YJL187C, strain SWE1, stronger effect = lower value
[13] = locus YJR043C, strain POL32, stronger effect = lower value
[14] = locus YJR075W, strain HOC1, stronger effect = lower value
[15] = locus YLR039C, strain RIC1, stronger effect = lower value
[16] = locus YLR058C, strain SHM2 (second series), stronger effect = lower value
[17] = locus YLR085C, strain ARP6, stronger effect = lower value
[18] = locus YLR262C, strain YPT6, stronger effect = lower value
[19] = locus YML094W, strain GIM5, stronger effect = lower value
[20] = locus YMR219W, strain ESC1, stronger effect = lower value
[21] = locus YMR263W, strain SAP30, stronger effect = lower value
[22] = locus YNL298W, strain CLA4 (second series), stronger effect = lower value
[23] = locus YNL322C, strain KRE1, stronger effect = lower value
[24] = locus YNR030W, strain Alg12, stronger effect = lower value
[25] = locus YPL055C, strain LGE1, stronger effect = lower value
[26] = locus YPR135W, strain CTF4, stronger effect = lower value

With `Cc1ccc([N+](=O)[O-])cc1S(=O)(=O)N(C)C` as the compound, how does the normalized growth (locus YAL040C, strain CLN3, stronger effect = lower value) read?
Its normalized growth is 0.984.

And the normalized growth (locus YCL061C, strain MRC1 (second series), stronger effect = lower value)?
Its normalized growth is 1.

What about the normalized growth [1] of the same compound?
The normalized growth was 1.03.

And the normalized growth (locus YDR363W, strain ESC2, stronger effect = lower value)?
Its normalized growth is 0.972.

And the normalized growth (locus YER002W, strain NOP16, stronger effect = lower value)?
Its normalized growth is 1.

What about the normalized growth [2] of the same compound?
Its normalized growth is 0.846.

And the normalized growth (locus YNL175C, strain NOP13, stronger effect = lower value)?
The normalized growth was 0.996.

What about the normalized growth (locus YNL197C, strain WHI3, stronger effect = lower value) of the same compound?
Its normalized growth is 0.926.

What about the normalized growth (locus YNL224C, strain SQS1, stronger effect = lower value) of the same compound?
The normalized growth was 0.979.

And the normalized growth (locus YOR083W, strain WHI5 (second series), stronger effect = lower value)?
Its normalized growth is 0.955.

And the normalized growth [3]?
Its normalized growth is 0.998.

With `O=[N+]([O-])c1ccc2c(c1)NC(c1ccc([N+](=O)[O-])s1)O2` (centres undefined) as the compound, how does the normalized growth [4] read?
Its normalized growth is 0.0563 (active).

And the normalized growth [5]?
Its normalized growth is 0.0525 (active).

What about the normalized growth (locus YCL061C, strain MRC1, stronger effect = lower value) of the same compound?
Its normalized growth is 0.0508 (active).

And the normalized growth [6]?
Its normalized growth is 0.0673 (active).

And the normalized growth (locus YDL134C, strain PPH21, stronger effect = lower value)?
The normalized growth was 0.0453 (active).

And the normalized growth [1]?
Its normalized growth is 0.0493 (active).

And the normalized growth [7]?
The normalized growth was 0.049 (active).

What about the normalized growth (locus YGR052W, strain FMP48, stronger effect = lower value) of the same compound?
Its normalized growth is 0.104 (active).

And the normalized growth [8]?
The normalized growth was 0.0481 (active).

And the normalized growth [9]?
The normalized growth was 0.0516 (active).

What about the normalized growth [10] of the same compound?
Its normalized growth is 0.0641 (active) and 0.114 (active).

And the normalized growth (locus YHR079C, strain IRE1, stronger effect = lower value)?
The normalized growth was 0.11 (active).

What about the normalized growth (locus YHR082C, strain KSP1, stronger effect = lower value) of the same compound?
Its normalized growth is 0.106 (active).

And the normalized growth [11]?
The normalized growth was 0.0539 (active).

What about the normalized growth (locus YJL095W, strain BCK1, stronger effect = lower value) of the same compound?
Its normalized growth is 0.1 (active).

What about the normalized growth [12] of the same compound?
The normalized growth was 0.0478 (active).

What about the normalized growth [13] of the same compound?
The normalized growth was 0.0509 (active).

And the normalized growth (locus YJR066W, strain TOR1, stronger effect = lower value)?
The normalized growth was 0.1 (active).

What about the normalized growth [14] of the same compound?
The normalized growth was 0.0918 (active).

What about the normalized growth (locus YKL171W, strain NNK1, stronger effect = lower value) of the same compound?
Its normalized growth is 0.387 (active).

And the normalized growth (locus YKL203C, strain TOR2, stronger effect = lower value)?
Its normalized growth is 0.0984 (active).

What about the normalized growth [15] of the same compound?
The normalized growth was 0.0606 (active).

And the normalized growth [16]?
Its normalized growth is 0.0478 (active).

What about the normalized growth [17] of the same compound?
The normalized growth was 0.0638 (active).

And the normalized growth (locus YLR113W, strain HOG1, stronger effect = lower value)?
The normalized growth was 0.187 (active).

What about the normalized growth [18] of the same compound?
The normalized growth was 0.0626 (active).

What about the normalized growth [19] of the same compound?
The normalized growth was 0.0601 (active).

What about the normalized growth [20] of the same compound?
Its normalized growth is 0.0484 (active).

What about the normalized growth [21] of the same compound?
The normalized growth was 0.0575 (active).

And the normalized growth [2]?
The normalized growth was 0.0476 (active).

What about the normalized growth (locus YNL183C, strain NPR1, stronger effect = lower value) of the same compound?
Its normalized growth is 0.108 (active).

What about the normalized growth (locus YNL207W, strain RIO2, stronger effect = lower value) of the same compound?
The normalized growth was 0.107 (active).

And the normalized growth [22]?
The normalized growth was 0.0735 (active).

And the normalized growth [23]?
The normalized growth was 0.0534 (active).

And the normalized growth [24]?
Its normalized growth is 0.063 (active).

And the normalized growth (locus YOR119C, strain RIO1, stronger effect = lower value)?
Its normalized growth is 0.0996 (active).

What about the normalized growth (locus YOR231W, strain MKK1, stronger effect = lower value) of the same compound?
The normalized growth was 0.101 (active).

And the normalized growth [25]?
The normalized growth was 0.0657 (active).

What about the normalized growth [3] of the same compound?
Its normalized growth is 0.0629 (active).

And the normalized growth (locus YPL256C, strain CLN2, stronger effect = lower value)?
The normalized growth was 0.17 (active).

What about the normalized growth [26] of the same compound?
Its normalized growth is 0.149 (active).

For `CN1c2ccccc2C(=O)NC1c1ccc([N+](=O)[O-])s1` (centres undefined), which normalized growth [4] is on record?
Its normalized growth is 1.

And the normalized growth [5]?
Its normalized growth is 0.988.

And the normalized growth [6]?
Its normalized growth is 1.02.

And the normalized growth [1]?
Its normalized growth is 1.

And the normalized growth [7]?
The normalized growth was 0.967.

And the normalized growth [8]?
The normalized growth was 1.02.

What about the normalized growth [9] of the same compound?
The normalized growth was 0.989.

And the normalized growth [10]?
Its normalized growth is 1.

And the normalized growth [11]?
Its normalized growth is 0.991.

What about the normalized growth [12] of the same compound?
The normalized growth was 0.996.

What about the normalized growth [13] of the same compound?
The normalized growth was 1.01.

What about the normalized growth [14] of the same compound?
Its normalized growth is 1.02.

What about the normalized growth [15] of the same compound?
Its normalized growth is 1.02.

What about the normalized growth [16] of the same compound?
The normalized growth was 0.995.

And the normalized growth [17]?
Its normalized growth is 1.03.

And the normalized growth [18]?
The normalized growth was 1.05.

And the normalized growth [19]?
Its normalized growth is 0.989.

What about the normalized growth [20] of the same compound?
Its normalized growth is 0.995.

And the normalized growth [21]?
Its normalized growth is 1.

And the normalized growth (locus YMR307W, strain GAS1, stronger effect = lower value)?
The normalized growth was 1.01.

What about the normalized growth [2] of the same compound?
The normalized growth was 1.02.

What about the normalized growth [22] of the same compound?
Its normalized growth is 1.01.

What about the normalized growth [23] of the same compound?
The normalized growth was 0.995.

And the normalized growth [24]?
Its normalized growth is 0.988.

What about the normalized growth [25] of the same compound?
The normalized growth was 0.971.

And the normalized growth [3]?
Its normalized growth is 1.

What about the normalized growth [26] of the same compound?
Its normalized growth is 1.05.
